Residue numbers refer to the chain shown, from its start.
Columns and labels:
Test in all cases: protein-binding microarray (PBM); PBM: ~300 nM protein, 6 mM HEPES pH 7.8, 80 mM KCl, 0.5 mM EDTA, 0.5 mM EGTA, 6% glycerol, 35 ng/ul poly-dIdC, 1% milk, 1 h, room temperature; Ap Aiptasia and Nv Nematostella (sea anemones) / Co Capsaspora / Aq Amphimedon (sponge) / Dm Drosophila / Hu human; RHD is the Rel homology domain; high values mean tight binding
Details in all cases: dsDNA, one strand shown
GST-Ap-NF-kB RHD = target: T1, GST-Ap-NF-kB RHD (Exaiptasia pallida (Aiptasia), UniProt A0A913YAJ5 2-422)
T1 sequence: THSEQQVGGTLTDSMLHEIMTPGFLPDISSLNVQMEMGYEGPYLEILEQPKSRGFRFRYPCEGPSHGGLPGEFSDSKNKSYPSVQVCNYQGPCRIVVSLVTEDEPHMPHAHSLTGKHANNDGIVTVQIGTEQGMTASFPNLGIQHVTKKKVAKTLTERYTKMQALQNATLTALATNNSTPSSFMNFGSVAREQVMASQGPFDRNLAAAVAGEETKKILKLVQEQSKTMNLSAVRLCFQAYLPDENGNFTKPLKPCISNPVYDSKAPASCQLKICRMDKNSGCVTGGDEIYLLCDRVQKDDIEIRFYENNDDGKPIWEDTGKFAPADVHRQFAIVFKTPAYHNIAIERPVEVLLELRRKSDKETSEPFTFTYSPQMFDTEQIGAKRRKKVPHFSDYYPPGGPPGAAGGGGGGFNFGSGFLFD

[1] = target: T2, GST-Nv-NF-kB (Cys allele) (Nematostella vectensis, UniProt E5G601 2-411)
T2 sequence: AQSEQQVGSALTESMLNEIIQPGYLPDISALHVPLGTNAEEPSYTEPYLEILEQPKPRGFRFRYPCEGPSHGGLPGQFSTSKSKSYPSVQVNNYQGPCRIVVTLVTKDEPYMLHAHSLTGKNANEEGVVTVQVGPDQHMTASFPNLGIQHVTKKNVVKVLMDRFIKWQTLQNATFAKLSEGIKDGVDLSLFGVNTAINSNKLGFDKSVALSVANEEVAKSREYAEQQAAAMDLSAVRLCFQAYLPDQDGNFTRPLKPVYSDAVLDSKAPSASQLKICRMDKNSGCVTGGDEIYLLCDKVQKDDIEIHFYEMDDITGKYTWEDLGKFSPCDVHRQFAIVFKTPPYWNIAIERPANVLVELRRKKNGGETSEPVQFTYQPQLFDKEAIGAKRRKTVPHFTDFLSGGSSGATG

[2] = target: T3, GST-Nv-NF-kB (Ser allele) (Nematostella vectensis, UniProt A7UNT2 2-411)
T3 sequence: T2 sequence with Q21R, C66S, S207N, E215Q, V217A, E225K, A268E, D399E

GST-Co-NF-kB = target: T4, GST-Co-NF-kB (Capsaspora owczarzaki, UniProt F1ARL5 200-546)
T4 sequence: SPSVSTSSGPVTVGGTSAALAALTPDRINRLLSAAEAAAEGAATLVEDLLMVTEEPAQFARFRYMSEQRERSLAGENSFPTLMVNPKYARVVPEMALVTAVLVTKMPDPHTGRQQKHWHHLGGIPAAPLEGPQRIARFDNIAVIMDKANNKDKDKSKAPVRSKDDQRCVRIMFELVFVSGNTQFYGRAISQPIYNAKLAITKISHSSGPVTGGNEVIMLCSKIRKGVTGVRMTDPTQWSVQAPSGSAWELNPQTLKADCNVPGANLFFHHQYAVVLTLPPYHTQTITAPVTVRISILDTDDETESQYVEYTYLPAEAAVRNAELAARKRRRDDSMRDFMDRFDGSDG

GST-Dm-Relish = target: T5, GST-Dm-Relish (Drosophila melanogaster, UniProt Q94527 99-473)
T5 sequence: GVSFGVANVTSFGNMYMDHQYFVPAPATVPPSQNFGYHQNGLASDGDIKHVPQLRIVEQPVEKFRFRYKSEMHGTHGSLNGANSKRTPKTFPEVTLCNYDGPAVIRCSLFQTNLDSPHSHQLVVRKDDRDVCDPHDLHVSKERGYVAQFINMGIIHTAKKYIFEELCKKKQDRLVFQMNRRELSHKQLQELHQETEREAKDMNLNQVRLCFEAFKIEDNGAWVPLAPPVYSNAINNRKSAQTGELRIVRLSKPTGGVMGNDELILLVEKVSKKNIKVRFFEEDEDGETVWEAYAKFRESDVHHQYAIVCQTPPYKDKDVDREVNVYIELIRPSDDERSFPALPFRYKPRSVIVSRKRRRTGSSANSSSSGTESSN

GST-Aq-NF-kB = target: T6, GST-Aq-NF-kB (Amphimedon queenslandica, UniProt A9Y5G7 2-389)
T6 sequence: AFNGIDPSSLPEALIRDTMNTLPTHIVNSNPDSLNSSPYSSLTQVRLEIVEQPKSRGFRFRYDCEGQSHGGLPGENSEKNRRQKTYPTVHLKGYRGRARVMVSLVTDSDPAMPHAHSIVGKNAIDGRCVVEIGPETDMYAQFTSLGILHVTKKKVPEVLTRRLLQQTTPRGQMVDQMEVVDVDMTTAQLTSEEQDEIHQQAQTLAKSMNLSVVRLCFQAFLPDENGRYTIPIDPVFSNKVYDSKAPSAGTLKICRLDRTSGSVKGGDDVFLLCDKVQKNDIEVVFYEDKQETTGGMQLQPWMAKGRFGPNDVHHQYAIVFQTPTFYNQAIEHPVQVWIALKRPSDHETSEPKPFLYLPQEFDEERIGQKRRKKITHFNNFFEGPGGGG

GST-Hu-p50 = GST-Hu-p50 (Homo sapiens, UniProt P19838 7-356)
Sequence of GST-Hu-p50 (P19838 7-356): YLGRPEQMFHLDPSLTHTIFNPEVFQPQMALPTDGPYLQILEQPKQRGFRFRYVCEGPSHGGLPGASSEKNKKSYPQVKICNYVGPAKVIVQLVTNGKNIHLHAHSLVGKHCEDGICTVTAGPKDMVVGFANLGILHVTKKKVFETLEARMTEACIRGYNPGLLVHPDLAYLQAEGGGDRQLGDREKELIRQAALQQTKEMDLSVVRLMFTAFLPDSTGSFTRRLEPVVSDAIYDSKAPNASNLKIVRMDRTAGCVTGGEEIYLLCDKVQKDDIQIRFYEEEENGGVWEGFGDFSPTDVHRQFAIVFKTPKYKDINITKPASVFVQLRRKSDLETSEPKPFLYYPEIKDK

Sequence	binding signal (GST-Ap-NF-kB RHD) [z-score]	binding signal [1] [z-score]	binding signal [2] [z-score]	binding signal (GST-Co-NF-kB) [z-score]	binding signal (GST-Dm-Relish) [z-score]	binding signal (GST-Aq-NF-kB) [z-score]	binding signal (GST-Hu-p50) [z-score]
CCGATTAACATCAAGGGAAGTCCTGATGTTAATCGGGTCTTGATTCGCTTGACGCTGCTG	3.99	4.16	2.7	1.08	7.26	5.77	2.73
CCGATTAACATCAGAAAAACCCCTGATGTTAATCGGGTCTTGATTCGCTTGACGCTGCTG	7.98	8.56	7.56	2.03	9.4	7.67	7.6
CCGATTAACATCAGTAATCCCCATGATGTTAATCGGGTCTTGATTCGCTTGACGCTGCTG	6.5	5.74	6.91	3.87	6.04	4.5	5.31
CCGATTAACATCAGAACTTCCCCTGATGTTAATCGGGTCTTGATTCGCTTGACGCTGCTG	7.33	9	7.95	6.75	7.85	7.57	6.4
CCGATTAACATCAAATCCCCCCATGATGTTAATCGGGTCTTGATTCGCTTGACGCTGCTG	7.89	6.31	6.65	7.39	7.66	6.36	6.55
CCGATTAACATCAATATATTCCCTGATGTTAATCGGGTCTTGATTCGCTTGACGCTGCTG	4.19	4.64	4.95	4.09	2.1	3.52	2.88
CCGATTAACATCAGGGGAAATAATGATGTTAATCGGGTCTTGATTCGCTTGACGCTGCTG	6.88	8.65	11.6	9	5.53	5.68	6.58
CCGATTAACATCACCCCTTCCCCTGATGTTAATCGGGTCTTGATTCGCTTGACGCTGCTG	4.7	3.88	4.86	5.6	2.5	3.85	3.3
CCGATTAACATCAGGATTACCCCTGATGTTAATCGGGTCTTGATTCGCTTGACGCTGCTG	4.61	4.15	3.63	3.97	4.19	5.53	3.75
CCGATTAACATCAAAAATTTCCCTGATGTTAATCGGGTCTTGATTCGCTTGACGCTGCTG	5.61	8.92	8.77	5.47	6.05	7.58	5.67
CCGATTAACATCAGTATTTCCCATGATGTTAATCGGGTCTTGATTCGCTTGACGCTGCTG	3.01	3.64	3.53	3.66	5.01	3.73	2.64
CCGATTAACATCAAGTAACCCCCTGATGTTAATCGGGTCTTGATTCGCTTGACGCTGCTG	6.04	4.44	4.98	3.76	6.97	5.32	5.24
